Test results: PubChem BioAssay (Tox21)
Inconclusive results are not listed. A call without a number means that no potency is given here. Activity calls are given as the source filed them. Unless noted, the call rests on the fitted dose curve.

Target: Estrogen receptor (Homo sapiens) (UniProt P03372)
Sequence (P03372 whole entry, looked up): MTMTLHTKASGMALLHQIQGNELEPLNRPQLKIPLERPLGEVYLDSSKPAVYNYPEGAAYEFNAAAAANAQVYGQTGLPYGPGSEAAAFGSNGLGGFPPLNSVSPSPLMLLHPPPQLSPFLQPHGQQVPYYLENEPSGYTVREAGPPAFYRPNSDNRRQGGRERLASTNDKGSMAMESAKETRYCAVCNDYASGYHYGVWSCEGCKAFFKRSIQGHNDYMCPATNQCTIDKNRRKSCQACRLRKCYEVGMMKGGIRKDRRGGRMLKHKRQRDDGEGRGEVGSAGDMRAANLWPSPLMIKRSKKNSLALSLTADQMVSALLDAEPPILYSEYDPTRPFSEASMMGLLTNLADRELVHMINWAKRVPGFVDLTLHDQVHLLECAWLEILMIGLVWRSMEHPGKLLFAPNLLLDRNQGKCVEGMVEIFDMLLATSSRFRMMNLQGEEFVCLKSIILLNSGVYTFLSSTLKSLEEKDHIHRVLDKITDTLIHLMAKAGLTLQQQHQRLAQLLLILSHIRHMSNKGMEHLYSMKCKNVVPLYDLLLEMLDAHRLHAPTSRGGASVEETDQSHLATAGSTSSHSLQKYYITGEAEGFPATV
Experiment: qHTS assay to identify small molecule antagonists of the estrogen receptor alpha (ER-alpha) signaling pathway (AID 743069; active means well fitted curve in the direction sought with a large enough effect in the signal ratio in the repeat runs, not every such curve was filed as active; the % refers to the signal ratio)
Settings: HEK293 ER-alpha-UAS-bla, beta-lactamase ratio, antagonist mode; series mostly up to 69.4 µM
Summary of the method: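 HEK293 cells stably carrying an ER-alpha-UAS-bla beta-lactamase reporter were pre-cultured overnight in 2% charcoal-stripped FBS medium. Test compounds in DMSO were added together with 17beta-estradiol for 18 hr at 37C. Read-out was fluorescence after 2 hr with LiveBLAzer B/G FRET substrate at room temperature.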
For `CCCOCCOCCO`, the Potency was “inactive”.
For `CC1CN(c2cc3c(cc2F)c(=O)c(C(=O)O)cn3-c2ccc(F)cc2F)CCN1` (stereo unspecified), the Potency was “inactive”.
For `CC(C)(CCl)c1ccccc1`, the Potency was “inactive”.
In the case of `Nc1ccc(Cl)cc1[N+](=O)[O-]`, the Potency is reported as “inactive”.
For `CC(Cl)C(Cl)Cl` (stereo unspecified), the Potency was “inactive”.
In the case of `Cc1nc2ccccc2s1`, the Potency is reported as “inactive”.
For `C=CCCCCCCCCCCCCCCCC`, the activity, negative = inhibition was 10.1% [at 6.71 µM] (inactive).

System: not listed separately
Experiment: qHTS assay to identify small molecule antagonists of the estrogen receptor alpha (ER-alpha) signaling pathway - cell viability counter screen (AID 743074); further: nearly all actives have a fitted effect of over 45% in size
Settings: ERalpha-bla HEK293 viability, CellTiter-Glo luminescence, 18 h; series mostly up to 69.4 µM
For `Fc1ccccc1[C@@H](F)COC1CCC(Nc2ncnc3[nH]ncc23)CC1` (stereo partly specified), the Potency was “inactive”.
In the case of `CC(C)=CC=O`, the Potency is reported as “inactive”.
For `CC(=O)Nc1ccc(N)cc1`, the Potency was “inactive”.
With `O=C(N/N=C/c1ccc([N+](=O)[O-])o1)c1ccc(O)cc1` the Potency was “inactive”.
With `O=S1OCCO1` the Potency was “inactive”.
With `CCOC(=O)CC(=O)C(=O)OCC` the Potency was “inactive”.
For `CC(COc1ccc(C(C)(C)C)cc1)OS(=O)OCCCl` (stereo unspecified), the Potency was “inactive”.
With `CCCOC(=O)c1ccc(C(=O)OCCC)nc1` the Potency was “inactive”.
In the case of `CCCCCCCCCCCCCCCCBr`, the Potency is reported as “inactive”.
In the case of `C=CC(=C)CCCC(C)(C)OC(C)=O`, the Potency is reported as “inactive”.
For `OCC1CC=CCC1` (stereo unspecified), the Potency was “inactive”.
For `COc1cc2ncnc(Nc3ccc(F)c(Cl)c3)c2cc1OCCCN1CCOCC1`, the Potency was “inactive”.
In the case of `CO[C@H]1C=CO[C@@]2(C)Oc3c(C)c(O)c4c(O)c(c5c(c4c3C2=O)=NC2(CCN(CC(C)C)CC2)N=5)NC(=O)/C(C)=C\C=C/[C@H](C)[C@H](O)[C@@H](C)[C@@H](O)[C@@H](C)[C@H](OC(C)=O)[C@@H]1C`, the Potency is reported as “inactive”.
For `CCCCCC=CCC=CCCCCCCCC(=O)OCC`, the Potency was “inactive”.
In the case of `COc1cc2c(N3CCN(C(=O)Nc4ccc(OC(C)C)cc4)CC3)ncnc2cc1OCCCN1CCCCC1`, the Potency is reported as “inactive”.
For `CC(=O)[C@H]1CC[C@H]2[C@@H]3C=CC4=CC(=O)CC[C@@]4(C)[C@@H]3CC[C@]12C`, the Potency was “inactive”.
With `CCCCCCCCCCCCCCC[C@H](O)[C@@H](N)CO` the Potency was “inactive”.
With `O=C(O)c1cccnc1C(=O)O` the Potency was “inactive”.
For `Oc1ccc(Nc2ccccc2)cc1`, the Potency was “inactive”.
In the case of `CC1(C)C2=CCCC(C)(C)[C@]23CC[C@H]1C3`, the Potency is reported as “inactive”.
For `COC(=O)[C@@H]1CC2=CC(=O)CC[C@]2(C)[C@@]23O[C@@H]2C[C@@]2(C)[C@@H](CC[C@@]24CCC(=O)O4)[C@H]13`, the Potency was “inactive”.
With `COCC(O)CO` (stereo unspecified) the Potency was “inactive”.
With `CCC(=O)OC/C=C/c1ccccc1` the Potency was “inactive”.
With `O=Cc1c(Cl)cccc1Cl` the Potency was “inactive”.
With `c1cnc2c(n1)CCCC2` the Potency was “inactive”.
With `COC(OC)(C(=O)c1ccccc1)c1ccccc1` the Potency was “inactive”.
For `CC(C)CCCC(=O)O`, the Potency was “inactive”.
With `CCCOCCOCCO` the Potency was “inactive”.
For `CC1CN(c2cc3c(cc2F)c(=O)c(C(=O)O)cn3-c2ccc(F)cc2F)CCN1` (stereo unspecified), the Potency was “inactive”.
For `CC(C)(CCl)c1ccccc1`, the Potency was “inactive”.
In the case of `Nc1ccc(Cl)cc1[N+](=O)[O-]`, the Potency is reported as “inactive”.
For `CC(Cl)C(Cl)Cl` (stereo unspecified), the Potency was “inactive”.
For `Cc1nc2ccccc2s1`, the Potency was “inactive”.
In the case of `C=CCCCCCCCCCCCCCCCC`, the activity, negative = cytotoxicity is reported as -5.03% [at 6.72 µM] (inactive).
